# For part of these data: Potency and affinity values are given separately.
# Assays:
# Set-up in all cases: scale not given: direction of the effect not stated beside the values
# [1] = target: Protein translocase subunit SecA (Escherichia coli (strain K12)) (UniProt P10408); experiment: Assay to Identify E. coli SecA ATPase Inhibitors; type: functional; conditions: 30 µM
# [2] = target: T1, Ubiquitin-activating enzyme e1, putative (Leishmania donovani (strain BPK282A1)) (UniProt E9BSI1); experiment: Leishmania donovani Ubiquitin Activating Enzyme (LdE1); type: functional; conditions: 30 µM
# T1 sequence (whole entry): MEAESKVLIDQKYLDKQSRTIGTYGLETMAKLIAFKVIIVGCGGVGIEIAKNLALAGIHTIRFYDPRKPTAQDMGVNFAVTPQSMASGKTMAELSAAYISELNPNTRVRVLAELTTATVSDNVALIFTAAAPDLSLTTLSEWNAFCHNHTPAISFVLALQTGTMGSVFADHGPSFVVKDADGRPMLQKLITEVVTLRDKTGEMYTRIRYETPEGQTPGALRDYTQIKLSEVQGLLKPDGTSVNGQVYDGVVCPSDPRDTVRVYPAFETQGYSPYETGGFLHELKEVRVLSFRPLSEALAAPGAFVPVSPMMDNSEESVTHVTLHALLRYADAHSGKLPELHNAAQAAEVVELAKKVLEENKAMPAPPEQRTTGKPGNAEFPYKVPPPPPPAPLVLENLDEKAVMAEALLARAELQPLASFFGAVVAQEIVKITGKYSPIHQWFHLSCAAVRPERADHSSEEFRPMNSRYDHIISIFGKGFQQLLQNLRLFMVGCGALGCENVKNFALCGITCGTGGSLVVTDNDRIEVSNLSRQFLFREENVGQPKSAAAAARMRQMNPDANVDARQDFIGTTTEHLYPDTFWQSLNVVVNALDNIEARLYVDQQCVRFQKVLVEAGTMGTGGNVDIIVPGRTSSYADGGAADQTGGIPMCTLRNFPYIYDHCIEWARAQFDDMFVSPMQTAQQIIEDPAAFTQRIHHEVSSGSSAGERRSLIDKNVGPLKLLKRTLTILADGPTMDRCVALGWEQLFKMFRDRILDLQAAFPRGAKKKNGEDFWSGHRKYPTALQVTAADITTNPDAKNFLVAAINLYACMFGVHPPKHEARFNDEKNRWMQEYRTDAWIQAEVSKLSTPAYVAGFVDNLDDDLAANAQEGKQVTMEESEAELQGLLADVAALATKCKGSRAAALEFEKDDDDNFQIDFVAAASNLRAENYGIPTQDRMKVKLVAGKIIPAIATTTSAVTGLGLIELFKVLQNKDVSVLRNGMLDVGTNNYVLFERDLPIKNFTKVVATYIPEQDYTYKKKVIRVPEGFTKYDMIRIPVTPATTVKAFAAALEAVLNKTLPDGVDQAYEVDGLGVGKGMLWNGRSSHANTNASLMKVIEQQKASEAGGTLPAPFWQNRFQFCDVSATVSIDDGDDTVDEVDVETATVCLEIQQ
# [3] = target: AMP-activated protein kinase, AMPK (Homo sapiens) (UniProt P54646+O43741+P54619+Q9UGJ0+Q9Y478+Q13131+Q9UGI9); experiment: AMP-dependent Kinase enzyme assay. An in vitro enzyme assay that detects ADP turnover that is directly proportional to AMPK activity. This uses naive AMPK that is activated during the assay with MK-8722; type: functional; conditions: 30 µM
# [4] = target: Sialic acid-binding Ig-like lectin 9 (Homo sapiens) (UniProt Q9Y336); experiment: Hs-Siglec9 ALPHAscreen SOP 20170721; conditions: 10 µM
# Sialic acid-binding Ig-like lectin 9 (Homo sapiens), sequence (Q9Y336 whole entry): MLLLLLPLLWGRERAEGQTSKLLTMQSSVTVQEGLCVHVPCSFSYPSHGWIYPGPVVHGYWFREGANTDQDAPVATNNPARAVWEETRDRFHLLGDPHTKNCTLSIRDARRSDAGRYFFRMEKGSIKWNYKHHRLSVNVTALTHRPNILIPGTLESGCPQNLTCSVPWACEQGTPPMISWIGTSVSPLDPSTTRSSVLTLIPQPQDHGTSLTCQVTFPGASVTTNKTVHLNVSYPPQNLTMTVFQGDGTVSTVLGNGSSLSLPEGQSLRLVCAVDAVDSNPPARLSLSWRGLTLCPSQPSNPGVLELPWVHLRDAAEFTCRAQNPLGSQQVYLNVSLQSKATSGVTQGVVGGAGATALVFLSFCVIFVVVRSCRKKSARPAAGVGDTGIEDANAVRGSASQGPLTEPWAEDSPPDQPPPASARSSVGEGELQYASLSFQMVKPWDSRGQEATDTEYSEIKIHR
# Trypanosoma cruzi = experiment: Trypanosoma cruzi phosphomannomutase and mannose-1-phosphate guanylyltransferase assay; type: functional; conditions: 10 µM
# [5] = target: T2, Arginase-2, mitochondrial (Homo sapiens) (UniProt P78540); experiment: in vitro enzyme assay to detect the production of urea directly proportional to the activity of Arginase II; type: functional; conditions: 33.3 µM; further: in the data most compounds retested in dose-response had high values
# T2 sequence (whole entry): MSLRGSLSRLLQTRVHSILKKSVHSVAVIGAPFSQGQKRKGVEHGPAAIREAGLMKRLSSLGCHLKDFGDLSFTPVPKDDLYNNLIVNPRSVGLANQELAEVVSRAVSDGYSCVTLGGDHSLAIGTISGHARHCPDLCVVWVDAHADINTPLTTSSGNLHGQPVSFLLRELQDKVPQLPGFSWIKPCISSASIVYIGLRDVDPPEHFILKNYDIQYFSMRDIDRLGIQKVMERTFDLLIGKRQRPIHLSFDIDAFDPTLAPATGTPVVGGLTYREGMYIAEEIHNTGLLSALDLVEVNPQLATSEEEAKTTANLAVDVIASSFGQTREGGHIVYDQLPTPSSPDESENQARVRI
# [6] = target: T3, Proteasome subunit beta (Trypanosoma cruzi) (UniProt O96673); experiment: Trypanosoma cruzi proteasome chymotrypsin-like activity (TcProtChymo) assay.; further: in the data most compounds retested in dose-response had high values; type: functional; conditions: 9.37 µM
# T3 sequence (whole entry): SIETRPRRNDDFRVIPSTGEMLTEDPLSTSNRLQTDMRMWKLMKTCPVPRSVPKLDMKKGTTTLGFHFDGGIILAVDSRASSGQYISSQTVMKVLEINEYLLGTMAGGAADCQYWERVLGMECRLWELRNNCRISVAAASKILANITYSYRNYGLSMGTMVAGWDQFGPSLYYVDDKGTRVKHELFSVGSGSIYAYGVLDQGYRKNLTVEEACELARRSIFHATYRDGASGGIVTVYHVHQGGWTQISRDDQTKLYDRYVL
# Homo sapiens = species on record: Homo sapiens; experiment: To identify inhibition of the IFN signalling (Jak-Stat) pathway via expression of an eGFP reporter gene under the control of an IFN-stimulated response element (ISRE) containing MxA promoter.; type: functional; conditions: 30 µM
# [7] = target: T4, Tyrosyl-tRNA synthetase, putative (Trypanosoma cruzi (strain CL Brener)) (UniProt Q4DSP6); experiment: Trypanosoma cruzi tyrosyl tRNA synthetase (TcYRS) _High Tyrosine SOP; type: functional; conditions: 30 µM; further: in the data most compounds retested in dose-response had high values
# T4 sequence (whole entry): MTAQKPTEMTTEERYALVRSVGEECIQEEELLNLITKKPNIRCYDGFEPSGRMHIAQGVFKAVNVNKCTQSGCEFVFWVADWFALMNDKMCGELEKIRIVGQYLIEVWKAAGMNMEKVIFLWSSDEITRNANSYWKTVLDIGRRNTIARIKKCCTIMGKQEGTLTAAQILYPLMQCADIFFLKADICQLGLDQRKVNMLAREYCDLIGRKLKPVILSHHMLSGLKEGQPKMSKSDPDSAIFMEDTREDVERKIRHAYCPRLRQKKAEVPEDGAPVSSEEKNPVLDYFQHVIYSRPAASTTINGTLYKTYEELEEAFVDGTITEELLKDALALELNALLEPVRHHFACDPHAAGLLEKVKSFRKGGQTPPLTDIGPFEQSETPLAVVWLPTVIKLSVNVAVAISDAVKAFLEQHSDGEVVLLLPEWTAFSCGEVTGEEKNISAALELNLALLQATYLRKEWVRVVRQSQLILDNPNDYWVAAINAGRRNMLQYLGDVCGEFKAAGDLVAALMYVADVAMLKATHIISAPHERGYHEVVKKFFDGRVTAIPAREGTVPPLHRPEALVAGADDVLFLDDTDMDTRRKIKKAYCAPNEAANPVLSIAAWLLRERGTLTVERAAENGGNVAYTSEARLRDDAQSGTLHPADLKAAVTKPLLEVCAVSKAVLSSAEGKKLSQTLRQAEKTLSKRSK
# [8] = target: T4, Tyrosyl-tRNA synthetase, putative (Trypanosoma cruzi (strain CL Brener)); experiment: Trypanosoma cruzi tyrosyl tRNA synthetase (TcYRS) SOP; type: functional; conditions: 30 µM
# [9] = target: Chromo domain-containing protein 1 (Saccharomyces cerevisiae (strain ATCC 204508 / S288c) (Baker's yeast)) (UniProt P32657); experiment: ScCHD-1 Enzyme Inhibition Assay; type: functional; conditions: 30 µM; further: in the data most compounds retested in dose-response had high values
# Chromo domain-containing protein 1 (Saccharomyces cerevisiae (strain ATCC 204508 / S288c) (Baker's yeast)), sequence (P32657 whole entry, the tested form may be a part): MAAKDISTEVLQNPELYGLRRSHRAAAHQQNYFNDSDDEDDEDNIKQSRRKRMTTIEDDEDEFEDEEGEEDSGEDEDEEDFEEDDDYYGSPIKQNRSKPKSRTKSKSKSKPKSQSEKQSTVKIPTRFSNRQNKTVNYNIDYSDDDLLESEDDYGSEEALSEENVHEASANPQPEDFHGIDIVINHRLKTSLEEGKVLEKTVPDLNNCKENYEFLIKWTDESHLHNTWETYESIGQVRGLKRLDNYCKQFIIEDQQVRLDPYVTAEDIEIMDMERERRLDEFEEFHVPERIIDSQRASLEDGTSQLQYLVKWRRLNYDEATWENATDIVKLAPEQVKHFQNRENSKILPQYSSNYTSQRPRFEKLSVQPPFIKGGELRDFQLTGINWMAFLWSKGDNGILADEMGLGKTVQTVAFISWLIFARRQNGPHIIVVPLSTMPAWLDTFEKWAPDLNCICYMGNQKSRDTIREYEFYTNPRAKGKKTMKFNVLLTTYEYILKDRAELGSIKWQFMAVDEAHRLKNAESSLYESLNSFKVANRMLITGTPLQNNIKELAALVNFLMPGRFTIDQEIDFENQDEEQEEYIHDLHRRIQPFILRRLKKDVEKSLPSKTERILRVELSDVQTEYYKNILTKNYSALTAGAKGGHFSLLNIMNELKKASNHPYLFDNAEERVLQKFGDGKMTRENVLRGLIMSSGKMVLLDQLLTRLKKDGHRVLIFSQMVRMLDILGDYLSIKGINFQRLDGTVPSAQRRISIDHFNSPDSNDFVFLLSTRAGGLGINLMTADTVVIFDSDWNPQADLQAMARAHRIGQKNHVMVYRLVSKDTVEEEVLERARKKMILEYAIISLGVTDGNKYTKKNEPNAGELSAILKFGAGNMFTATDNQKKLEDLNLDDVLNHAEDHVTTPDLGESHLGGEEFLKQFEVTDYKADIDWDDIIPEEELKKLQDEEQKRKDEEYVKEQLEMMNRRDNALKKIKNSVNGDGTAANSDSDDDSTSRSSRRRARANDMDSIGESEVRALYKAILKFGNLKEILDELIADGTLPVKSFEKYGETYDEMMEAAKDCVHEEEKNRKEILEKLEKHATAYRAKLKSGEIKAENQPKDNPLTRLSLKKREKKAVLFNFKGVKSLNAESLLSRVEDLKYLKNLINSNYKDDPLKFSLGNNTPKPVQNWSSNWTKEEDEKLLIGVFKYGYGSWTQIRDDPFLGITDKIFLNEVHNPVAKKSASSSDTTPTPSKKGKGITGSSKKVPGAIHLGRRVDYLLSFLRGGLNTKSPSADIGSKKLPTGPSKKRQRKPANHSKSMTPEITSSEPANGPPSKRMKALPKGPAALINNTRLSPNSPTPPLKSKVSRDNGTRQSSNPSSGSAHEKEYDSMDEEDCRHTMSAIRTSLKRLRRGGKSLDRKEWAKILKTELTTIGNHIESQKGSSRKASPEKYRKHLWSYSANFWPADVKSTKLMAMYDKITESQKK
# Protein translocase subunit SecA (Escherichia coli (strain K12)), sequence (P10408 whole entry): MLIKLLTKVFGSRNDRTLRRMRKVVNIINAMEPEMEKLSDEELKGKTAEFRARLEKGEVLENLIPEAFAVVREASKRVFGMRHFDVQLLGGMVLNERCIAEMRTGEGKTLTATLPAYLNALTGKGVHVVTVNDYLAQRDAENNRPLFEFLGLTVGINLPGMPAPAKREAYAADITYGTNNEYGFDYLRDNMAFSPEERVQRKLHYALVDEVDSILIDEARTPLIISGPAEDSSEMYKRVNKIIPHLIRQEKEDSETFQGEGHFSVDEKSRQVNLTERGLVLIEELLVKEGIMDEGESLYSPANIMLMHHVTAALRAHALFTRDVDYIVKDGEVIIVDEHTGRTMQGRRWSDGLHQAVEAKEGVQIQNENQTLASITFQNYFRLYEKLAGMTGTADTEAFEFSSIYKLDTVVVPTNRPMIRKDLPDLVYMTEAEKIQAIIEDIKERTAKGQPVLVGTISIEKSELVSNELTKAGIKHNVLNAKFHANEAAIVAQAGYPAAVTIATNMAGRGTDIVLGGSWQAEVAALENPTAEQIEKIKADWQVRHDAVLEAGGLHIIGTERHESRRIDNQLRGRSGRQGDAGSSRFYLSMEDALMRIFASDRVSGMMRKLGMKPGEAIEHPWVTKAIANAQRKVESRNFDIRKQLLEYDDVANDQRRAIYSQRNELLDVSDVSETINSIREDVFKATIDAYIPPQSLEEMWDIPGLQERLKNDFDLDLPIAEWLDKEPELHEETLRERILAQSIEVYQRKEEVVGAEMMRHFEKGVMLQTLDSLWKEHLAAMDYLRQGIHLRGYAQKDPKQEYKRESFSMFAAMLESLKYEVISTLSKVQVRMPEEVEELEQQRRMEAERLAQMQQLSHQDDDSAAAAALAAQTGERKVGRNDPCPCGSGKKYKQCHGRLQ
Structure (SMILES),Percent Effect [1],Percent Effect [2],Percent Effect [3],Percent Effect [4],Percent Effect (Trypanosoma cruzi),Percent Effect [5],Percent Effect [6],Percent Effect (Homo sapiens),Percent Effect [7],Percent Effect [8],Percent Effect [9]
CCCNC(=O)c1sccc1N(C)S(=O)(=O)c1ccc(Cl)cc1,1.13%,7.89%,-1.42%,-7.73%,-8.67%,9.47%,13.3%,38.4%,-4.25%,-2.6%,-1.51%
c1ccc(-n2ncc(CNCC3CCCN3c3cccnn3)n2)cc1 (stereo unspecified),-3.03%,-28.9%,-19.7%,8.84%,11.7%,-5.4%,-3.64%,6.81%,12.3%,18.5%,0.0713%
CC(Cn1ccnc1)NC(=O)NCCNC(=O)C(C)C (stereo unspecified),2.77%,23.7%,-2.17%,-3.21%,0.94%,-4.6%,15.4%,31.2%,3.43%,19.5%,-9.78%
CC(COc1ccccc1)NCc1nc(-c2cccnc2)no1 (stereo unspecified),-2.6%,6.94%,-4.69%,0.164%,1.85%,3.09%,6.14%,5.92%,3.16%,10.3%,-2.08%
CN(C)c1ccc(CNc2cncc(-n3cccn3)n2)cc1,-3.75%,5.2%,0.00463%,7.28%,3.75%,-6.05%,6.25%,9.83%,2.91%,12.2%,72%
CC(C)Oc1cccc(CNC(=O)NC(C)(C(=O)O)c2ccco2)c1 (stereo unspecified),-2.82%,13.2%,-1.29%,13.7%,3.08%,-1.08%,-2.79%,-7.9%,9.36%,18.5%,-0.593%
CS(=O)(=O)N1CC[C@]2(C[C@@H](OCC3CCC3)CO2)C1,-3.98%,16.2%,-8.34%,20.7%,2.64%,1.24%,11.6%,-1.67%,5.38%,18.5%,-5.25%
Cc1cc(C)n(CC2CCCN2C(=O)c2c[nH]c3ncccc23)n1 (stereo unspecified),-3.09%,-2.7%,10.7%,5.96%,-4.18%,4.99%,-3.05%,24.1%,-0.99%,-6.1%,12.6%
Cc1nccn1-c1nccnc1C1CCN(Cc2ccc(F)cc2)CC1,-2.09%,21.3%,4.62%,-5.84%,5.91%,-2.56%,15.2%,7.46%,4.25%,16.7%,-4.22%
CNS(=O)(=O)c1ccc(CNC(=O)NCC2CCOC2)cc1 (stereo unspecified),-3.53%,15.6%,0.491%,2.49%,1.86%,-0.21%,11.7%,-1.37%,7.62%,14.1%,-9.18%
O=C(Cn1cc(I)cn1)N1CCc2ccccc2C1,0.654%,-12%,6.11%,2.56%,-2.55%,-10%,6.1%,2.17%,2.12%,-2.56%,-2.67%
Cc1cc(CN(C)C(=O)c2cc3c([nH]c2=O)CCCC3=O)no1,-5.46%,5.41%,-1.63%,-1.13%,-7.52%,5.73%,-5.57%,18%,0.99%,6.1%,-0.0983%
COc1ccccc1S(=O)(=O)N1CCC(Oc2cccnn2)CC1,-5.78%,-5.48%,-9.71%,-3.66%,-4.11%,-0.909%,3.9%,16.2%,-1.07%,-2.5%,-1.62%
Cc1nc(C(C)C)sc1C(=O)NS(=O)(=O)c1ccc(C#N)cc1,-1.22%,8.11%,-3.43%,18.3%,5.99%,9.52%,11.9%,-9.57%,4.76%,9.76%,-5.85%
Cn1c(Cn2ccnc2)nnc1C1CCCN(C2CCCCC2)C1 (stereo unspecified),-3.14%,8.11%,5.59%,1.26%,1.93%,2.38%,3.1%,-7.16%,5.82%,19.5%,-3.83%
CCN1CCCC(CNC(=O)C2(c3cccc(Cl)c3)CC2)C1 (stereo unspecified),-4.26%,6.33%,0.975%,3.63%,-5.85%,-2.8%,14.6%,8.9%,7.29%,15.2%,-13.8%
COc1ccccc1CC1CCCN(CC(N)=O)C1 (stereo unspecified),-0.0936%,7.79%,0.0164%,9.64%,0.0979%,2.32%,-0.889%,-0.966%,2.86%,9.41%,-6.07%
CN(C)C(=O)[C@H]1C[C@@H]2CCN(C3CCOCC3)C[C@H]2O1,-0.651%,2.67%,-1.32%,-3.17%,4.44%,-50.7%,-1.03%,-1.34%,-1.04%,-5%,-4.08%
Cc1noc(C)c1CN1CC[C@H]2OCC[C@@H](C(=O)NCC3CC3)[C@@H]2C1,-4.39%,2.67%,1.83%,6.75%,-1.54%,-25.3%,8.21%,-17.4%,0%,12.5%,-5.06%
Cc1nn(C)cc1CN1CCC(C2Nc3ccccc3S(=O)(=O)N2)CC1 (stereo unspecified),-3.36%,6.76%,11.9%,2.59%,-1.78%,0.232%,7.49%,-1.1%,6.45%,14.3%,-9.41%
Cc1ccc(CC(=O)N(C)CC2(O)CCN(c3ccccn3)C2)s1 (stereo unspecified),-3.85%,-1.35%,12.4%,-1.42%,0.198%,-2.09%,0%,1.85%,4.3%,6.49%,-1.65%

# Reference: ChEMBL document CHEMBL3988442, “University of Dundee, Small-Polar-MMV Screening Library” (2021)
